The AC50 is the concentration giving half of the maximal activity seen.

Records with an inconclusive call do not appear. Active and inactive are the calls of the source. The calls were made as follows: active = hit-call score of the fitted dose curve at least 0.9, where 1 is the maximum; inconclusive = response in the unintended direction; inactive = score below 0.9.

The nature of assay [1]: Tanguay_ZF_120hpf_AXIS_legacy: (Legacy) Oregon State University Tanguay Lab 120 Hour Post-fertilization zebrafish Assay for Body Axis Malformation (AID 2283635).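 As to AC50: potency for an increased fraction of larvae scored with body axis malformation.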 Put shortly: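 Embryos: 5D wild-type, pronase-dechorionated 4 hpf; static exposure 6–120 hpf, 28C, sealed, dark, 1 embryo/well, 0.64% DMSO. 120 hpf axis malformation scored present/absent; dead embryos excluded. Analysed as gain of signal vs DMSO.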

Assay [2] is described as follows: Tanguay_ZF_120hpf_EYE_legacy: (Legacy) Oregon State University Tanguay Lab 120 Hour Post-fertilization zebrafish Assay for Eye Malformation (AID 2283636).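 Also: binary presence or absence of eye malformation scored by brightfield in 120 hpf larvae.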 The gist of the method:
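Dechorionated Tropical 5D zebrafish embryos, one per well from 6 hpf, static exposure to 120 hpf at 28C, 0.64% DMSO. Eye malformation scored present/absent by brightfield; dead embryos not scored.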

Assay [3] is described as follows: Tanguay_ZF_120hpf_SNOU_legacy: (Legacy) Oregon State University Tanguay Lab 120 Hour Post-fertilization zebrafish Assay for Snout Malformation (AID 2283637). Put shortly:
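Dechorionated tropical 5D wild-type zebrafish embryos exposed statically from 6 to 120 hpf at 28C, one per well, in 0.64% DMSO. Snout malformation scored as present/absent by brightfield at 120 hpf; dead embryos not scored.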

Assay [4] is described as follows: Tanguay_ZF_120hpf_OTIC_legacy: (Legacy) Oregon State University Tanguay Lab 120 Hour Post-fertilization zebrafish Assay for Otic Vesicle Malformation (AID 2283639). Put shortly: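 Tropical 5D wild-type zebrafish embryos were exposed statically in sealed, foil-covered plates at 28C until 120 hpf, with 0.64% (vol/vol) DMSO final. Otic vesicle malformation was scored present/absent by brightfield microscopy, with DMSO as baseline.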

The nature of assay [5]: Tanguay_ZF_120hpf_BRAI_legacy: (Legacy) Oregon State University Tanguay Lab 120 Hour Post-fertilization zebrafish Assay for Brain Malformation (AID 2283641). The gist of the method:
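Read-out: binary brain morphology call at 120 hpf (brightfield), fitted in gain-of-signal direction vs DMSO. Wild-type Tropical 5D embryos, static exposure, 28C, 0.64% DMSO final; 5uM trimethyltin chloride as positive control.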

Assay [6] in a line: Tanguay_ZF_120hpf_SOMI_legacy: (Legacy) Oregon State University Tanguay Lab 120 Hour Post-fertilization zebrafish Assay for Somite Malformation (AID 2283647). Put shortly:
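Binary brightfield scoring of somite defects at 120 hpf in 5D wild-type larvae; one dechorionated embryo per well, static exposure from 6 hpf, 28C, sealed and dark. Final DMSO 0.64%; trimethyltin chloride 5uM positive control.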

Assay [7] in a line: Tanguay_ZF_120hpf_PFIN_legacy: (Legacy) Oregon State University Tanguay Lab 120 Hour Post-fertilization zebrafish Assay for Pectoral Fin Malformation (AID 2283648).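 Also: each larva judged yes or no for fin defect by brightfield with dead larvae skipped.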 The gist of the method: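 Dechorionated Tropical 5D wild-type zebrafish embryos, one per well, statically exposed from 6 to 120 hpf at 28C with 0.64% DMSO final. Pectoral fin malformation scored present/absent by brightfield at 120 hpf; not scored in dead embryos.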

Assay [8] can be described thus: Tanguay_ZF_120hpf_CFIN_legacy: (Legacy) Oregon State University Tanguay Lab 120 Hour Post-fertilization zebrafish Assay for Caudal Fin Malformation (AID 2283649). The gist of the method: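 Dechorionated 5D wild-type zebrafish, static exposure 6–120 hpf, 28C, sealed and dark, 0.64% v/v DMSO final. Binary fin-malformation call at 120 hpf, brightfield; gain of signal vs DMSO baseline.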

The nature of assay [9]: Tanguay_ZF_120hpf_PIG_legacy: (Legacy) Oregon State University Tanguay Lab 120 Hour Post-fertilization zebrafish Assay for Pigmentation Malformation (AID 2283650). Put shortly:
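Dechorionated Tropical 5D wild-type embryos, one per well from 6 hpf, statically exposed at 28C in the dark until 120 hpf, 0.64% DMSO final. Pigmentation scored present/absent by brightfield microscopy; dead embryos not scored; fitted versus DMSO.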

The nature of assay [10]: Tanguay_ZF_120hpf_CIRC_legacy: (Legacy) Oregon State University Tanguay Lab 120 Hour Post-fertilization zebrafish Assay for Circulatory Malformation (AID 2283651). Put shortly:
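Tropical 5D wild-type embryos, dechorionated with pronase at 4 hpf, were placed singly in wells at 6 hpf and exposed statically at 28C to 120 hpf (0.64% DMSO final). Circulatory malformation was scored present/absent by brightfield microscopy.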

The nature of assay [11]: Tanguay_ZF_120hpf_SWIM_legacy: (Legacy) Oregon State University Tanguay Lab 120 Hour Post-fertilization zebrafish Assay for Swim Bladder Malformation (AID 2283654).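 Also: swim bladder malformation in each larva scored yes or no under brightfield.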 Put shortly: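 Dechorionated wild-type Tropical 5D zebrafish embryos, one per well from 6 hpf, were statically exposed at 28C until 120 hpf in 0.64% DMSO. Swim bladder malformation scored as present/absent by brightfield microscopy; not scored in dead larvae.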

A short description of assay [12]: Tanguay_ZF_120hpf_TRUN_legacy: (Legacy) Oregon State University Tanguay Lab 120 Hour Post-fertilization zebrafish Assay for Truncated Body (AID 2283655). Put shortly: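 Whole-embryo zebrafish screen: dechorionated 5D embryos, static exposure 6–120 hpf, 28C, sealed foil-covered plates, 0.64% DMSO. Binary truncation call; gain of signal versus DMSO baseline.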
Assay [13] can be described thus: Tanguay_ZF_120hpf_NC_legacy: (Legacy) Oregon State University Tanguay Lab 120 Hour Post-fertilization zebrafish Assay for Notochord and Tail Malformation (AID 2283656). Put shortly:
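Dechorionated 5D zebrafish, 1/well from 6 hpf; static exposure to 120 hpf, 28C, sealed, dark; final DMSO 0.64% v/v. NC scored binary (present/absent); dead embryos not scored. Fit vs DMSO baseline, gain direction.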

The nature of assay [14]: Tanguay_ZF_120hpf_PE_legacy: (Legacy) Oregon State University Tanguay Lab 120 Hour Post-fertilization zebrafish Assay for Pericardial Edema (AID 2283640). Put shortly:
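Static waterborne exposure, 5D wild-type embryos, 28C, to 120 hpf; final DMSO 0.64% (vol/vol). Binary PE call at 120 hpf by brightfield; fitted upward vs DMSO baseline. 5uM trimethyltin chloride as positive control.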

The nature of assay [15]: CCTE_Simmons_CellTiterGLO_HEK293T: Viability Assessment in CCTE's Assays for Thyroperoxidase (TPO) Inhibition, Simmons Lab (AID 2283665).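 As to AC50: cells exposed to compound for 24 h before readout; actives reduce ATP signal below DMSO vehicle meaning cytotoxicity.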 The gist of the method: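 HEK293T cells in DMEM with 1% FBS were dosed with 8 concentrations (5 nM–87.5 uM final, 0.5% DMSO) for 24 hr at 37C; ATP content was read by CellTiter-Glo luminescence, loss-of-signal versus DMSO, three biological replicates.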

Regarding `CCCCC(CC)COC(=O)CCCCCCCCC(=O)OCC(CC)CCCC` (stereo not given), the compound was called inactive in [1], in assay [2], in assay [3], in assay [4], in assay [5] and in assay [6]. Further, the compound was called inactive in assay [7], in assay [8], in assay [9], in assay [10], in [11] and in [12]. Also, the result in [13] was inactive.

Consider `CCCC(=O)OCC`, for which the result in assay [1], in assay [2], in [3], in [4], in [5] and in assay [6] was inactive. Moreover, the call in [7], in [8], in assay [9], in [10], in [11] and in assay [12] was inactive. For the same compound, the outcome in assay [13] was inactive.

As for `COc1cccc(-c2ccc(/C=C\CN3CCCCCC3)cc2Cl)c1`, the compound was classed as inactive in [1], in [2], in assay [3], in [4], in assay [14] and in assay [5]. Also, the call in assay [6], in assay [7], in assay [9], in assay [11] and in assay [13] was inactive.

Take `Nc1ccc(Nc2ccccc2)cc1`: the AC50 in assay [1] was 43.8 µM (active); in [2], 45.8 µM (active); in assay [3], 34.9 µM (active); in assay [5], 45.1 µM (active); in [6], 40.1 µM (active); in assay [7], 41.2 µM (active). For the same compound, the AC50 was 47 µM (active) in assay [8]; 48.7 µM (active) in assay [9]; 45.6 µM (active) in assay [11]; 40.8 µM (active) in assay [12]; 38.4 µM (active) in assay [15]. The compound was called inactive in assay [4] and in [13].

As to `CC(C)=CCCC(C)=CC=O`, the result in assay [1], in assay [2], in assay [3], in [4], in assay [14] and in [5] was inactive. Besides, the compound was classed as inactive in assay [6], in assay [8], in [9], in [10], in assay [11] and in assay [12]. Moreover, the compound was called inactive in assay [13] and in assay [15].

For the compound `Cn1c(=O)c2c(ncn2C)n(C)c1=O`, the outcome in assay [1], in assay [2], in assay [3], in assay [4], in assay [14] and in assay [5] was inactive. Besides, the call in assay [6], in [7], in [8], in assay [9], in assay [10] and in assay [11] was inactive. For the same compound, the compound was called inactive in assay [13].

As for `CCN(C(=O)c1cc(C)cc(OC[C@H](C)Nc2ccncc2)c1)C(C)C`, the call in assay [1], in assay [2], in assay [3], in [4], in assay [5] and in assay [6] was inactive. Besides, the compound was classed as inactive in assay [7], in assay [8], in [9], in [10] and in assay [13].

Turning to `O=P(OC(CCl)CCl)(OC(CCl)CCl)OC(CCl)CCl`, the AC50 was 35.3 µM (active) in assay [1]; 36.7 µM (active) in assay [2]; 25.9 µM (active) in [3]; 34.7 µM (active) in assay [4]; 31.7 µM (active) in assay [5]; 9.13 µM (active) in [6]. For the same compound, the AC50 in assay [7] is 40.3 µM (active); in assay [8] it was 30 µM (active); in assay [9] it was 33.9 µM (active); in assay [11], 25.9 µM (active); in [12], 36.2 µM (active). The outcome in [10], in assay [13] and in assay [15] was inactive.

On to `Cc1ccc(C)c(O)c1`, for which the result in assay [1], in assay [2], in [3], in [4], in [14] and in [5] was inactive. Besides, the result in [6], in assay [7], in assay [8], in [9], in assay [10] and in assay [11] was inactive. Moreover, the call in assay [13] was inactive.

(Values after PubChem BioAssay (EPA / NIEHS).)
